Rows were chosen to be rich in hits. Some 2.2% of all compounds tested hit in one or more screens of this group.
BaF3 tox: reduces parental Ba/F3 cell viability, JAK2V617F counter-screen; 220,000 compounds, 1.1% hits; AID 1486; CellTiter-Glo ATP luminescence; inhibition, % at 5.6 µM;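 active = inhibition above a per-campaign cutoff, the mean inhibition of all tested compounds plus 3 SD, cut at about 27% in these data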
aSyn 5UTR inh: MLPCN primary screen, SNCA 5' untranslated region; alpha-synuclein 5'UTR reporter, inhibitor activity; inhibition, % (tested at 7.5 µM); 300,000 compounds, 0.82% hits; in the data active = inhibition above about 60%;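 note: H4 neuroglioblastoma cells stably carrying SNCA 5'UTR luciferase fusion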
IEC-6 cytotox: IEC-6 cytotoxicity, counter-screen for KLF5 inhibitors; luminescence viability; inhibition, % at 5 µM; 290,000 compounds, 0.78% hits; in the data active = inhibition above about 22%
KLF5 inh: kruppel-like factor 5 inhibition; DLD-1 KLF5 promoter-luciferase reporter, luminescence; inhibition, % at 5 µM; 290,000 compounds, 0.23% hits;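 active = inhibition above a per-plate limit of that plate's mean compound inhibition plus 3 SD, cut at about 60% in these data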;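 note: higher means less KLF5 promoter-driven luciferase light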
APP transl inh: APP translation inhibition; SH-SY5Y APP 5'UTR-luciferase reporter, luminescence; inhibition, % at 2 µM; 190,000 compounds, 0.82% hits; AID 1285;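 active = inhibition above a set limit, derived from the sample mean plus 3 SD, cut at about 45% in these data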
Ba/F3 V617F tox: lowers viability of Ba/F3 cells expressing EpoR and JAK2V617F. ATP luminescence. inhibition, % at 5.6 µM. 220,000 compounds, 1.1% hits. AID 1446;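 active = inhibition above the campaign mean plus 3 SD over all tested compounds, cut at about 24% in these data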;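 note: cytokine-independent growth of Ba/F3 cells driven by EpoR plus mutant JAK2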
Numbers stand for hits; 0 = inactive; ? = inconclusive; - = not tested or not shown.

SMILES	BaF3 tox	aSyn 5UTR inh	IEC-6 cytotox	KLF5 inh	APP transl inh	Ba/F3 V617F tox
CNc1ccccc1C(C)(C)c1cc(-c2cccc(Br)c2)no1	76	0	0	0	0	62
CCCCCCc1cc2cc(C(=O)Nc3ccccc3)c(=O)oc2cc1O	0	92	0	0	0	0
COC(=O)Nc1ccc(S(=O)(=O)NC2CCCCC2)cc1	-	0	0	0	-	-
Cc1cc(C)c2sc(NNC(=O)c3ccc(S(=O)(=O)N4CCc5ccccc5C4)cc3)nc2c1	0	77.4	0	0	0	0
O=S(=O)(C/C(=C/CO)S(=O)(=O)c1ccccc1)c1ccccc1	100	0	96	0	80	101
S=C(Nc1cccc(Cl)c1Cl)N1CCC2(CC1)OCCO2	29.6	0	0	0	0	0
CS(=O)(=O)Nc1cccc(C2=NN(C(=O)c3ccco3)C(c3ccco3)C2)c1 (configuration not stated)	-	0	0	0	-	-
CCOc1ccc2nc(NCCO)[nH]c2c1	0	0	0	0	0	0
O=C(NNC(=O)C1C2C=CC(C2)C1C(=O)O)c1cc(Cl)ccc1O (configuration not stated)	-	-	0	0	-	-
O=C(CCCn1c(=S)[nH]c2cc3c(cc2c1=O)OCO3)N1CCN(c2ncccn2)CC1	57	0	0	0	0	64
Cc1cc(NC(=O)Nc2cccc([N+](=O)[O-])c2)no1	89.7	0	0	0	0	0
Nc1ccc(C(=O)N/N=C/c2sc(N3CCOCC3)nc2-c2ccccc2)cc1	0	0	0	0	0	0
CN1CCN(Cc2nc3ccccc3c(=O)n2Cc2nc(-c3cccc([N+](=O)[O-])c3)cs2)CC1	0	-	0	0	0	0
CCC(CC)NC(=O)c1cc2c(C)nn(Cc3ccccc3Cl)c2s1	0	71	0	0	0	0
C/C(CC(=O)Nc1ccc(C)c(Cl)c1)=N\NC(=O)c1cccc(O)c1	-	0	0	0	-	-
COC(=O)C(c1ccccc1)C(C(=O)OC)c1ccccc1 (configuration not stated)	-	0	0	0	-	-
CCCCOc1ccc(C(=O)NNC(=S)NC(=O)CC)cc1	0	85	0	0	56	0
Cc1ccc(-n2ncc3c2CC(C)(C)CC3NC(=O)CCc2cccnc2)cc1 (configuration not stated)	-	0	0	0	-	-
Nc1ccc(Oc2cccc(Oc3ccc(N)cc3)c2)cc1	0	87.2	0	0	49.4	0
COC(=O)c1cccc(NC(=O)NC(=O)c2ccccc2Cl)c1	0	95	0	0	-	0
CCOC(=O)/C=C(\C)Sc1cc(O)c2ccccc2c1O	0	-	34	0	-	0
COc1ccc(-c2nnc(NC(=O)c3ccc4c(c3)OCCO4)o2)cc1	-	105	0	0	-	-
O=C(NCCS(=O)(=O)N1CCN(c2ccc(F)cc2)CC1)c1ccc(Br)o1	-	127.2	0	0	-	-
Cc1ccccc1C(=O)Nc1cccc(NC(=O)Cn2cnc3c(=O)n(C)c(=O)n(C)c32)c1	42.3	0	0	0	0	68.1
O=[N+]([O-])c1cccc(NC(=S)Nc2nc(-c3ccc(Cl)cc3Cl)cs2)c1	-	72.6	0	0	-	-
SMILES	BaF3 tox	aSyn 5UTR inh	IEC-6 cytotox	KLF5 inh	APP transl inh	Ba/F3 V617F tox
CC(=O)c1ccc(NC(=O)CSc2nnc3ccc(-c4ccccn4)nn23)cc1	-	0	-	-	-	-
CCn1c(=O)c2sccc2n2c(CCCC(=O)NCc3cccnc3)nnc12	-	0	0	0	-	-
Cc1cc(C(=O)Nc2cccc(C(=O)O)c2)oc1C	0	87	0	0	0	0
CCOc1ccc(-n2c(-c3ccccc3)c[n+]3c2CCC3)cc1	68	0	0	0	0	79
CCN1CCN(C(=O)CN2C(=O)COc3ccc(C)cc32)CC1	-	0	0	0	-	-
OCCNCc1c(OCc2ccc(Cl)cc2)ccc2ccccc12	-	0	0	0	-	-
O=C(Cn1cc(Cl)c([N+](=O)[O-])n1)NCCC1=CCCCC1	-	0	0	0	-	-
O=C(N/N=C/c1ccccc1)C(=O)N/N=C/c1ccccc1	-	0	0	0	-	-
CCCC(=O)Nc1nc(C)c(-c2csc(Nc3cc(OC)ccc3OC)n2)s1	0	?	0	0	0	0
C=C(C)COc1ccc(-c2[nH]ncc2-c2ccc(OC)cc2)c(O)c1	0	0	0	0	-	0
O=C(NC(=Nc1ccccc1)N1CCOCC1)Nc1ccccc1	96	0	0	0	0	0
CC1CCCC(NCC(O)COC(c2ccc(F)cc2)c2ccc(F)cc2)C1C (configuration not stated)	47	0	0	0	0	0
CCOc1ccc(-n2c(C)cc(C(=O)CCl)c2C)cc1	0	110.8	0	0	0	0
c1ccc(Cn2nnc(CNc3ccccc3)c2-c2c(CNc3ccccc3)nnn2Cc2ccccc2)cc1	-	0	-	-	-	-
Cc1cccc(N2CCN(C(=O)c3ccc4ncsc4c3)CC2)c1C	54	-	36	0	80	60
Cc1c(NC(=O)c2cc3nc(-c4ccc(Br)cc4)cc(C(F)(F)F)n3n2)c(=O)n(-c2ccccc2)n1C	94	0	0	0	0	0
S=C(Nc1ccccc1)N1CCOCC1	0	0	0	0	0	0
Cc1ccc(-n2c(-c3ccccc3)c[n+]3c2CCc2ccccc2-3)c(C)c1	81	-	27	0	0	100
CN1CCc2c(sc(NC(=O)c3cc(Cl)sc3Cl)c2C(N)=O)C1	-	0	0	0	-	-
Oc1c(CN2CCCCC2)cc(COCc2ccccc2)c2cccnc12	99	92	0	0	85	89
CCOc1ccc(-c2cc(CCCC(=O)NCc3ccc(C)cc3)no2)cc1	0	81	0	0	0	0
O=c1cc(CN2CCN(c3ccccc3F)CC2)c2cc(O)c(-c3ccccc3)cc2o1	0	0	0	0	0	0
CCOC(=O)c1ccc(NC(=O)NCc2ccccn2)cc1	-	0	0	0	-	-
Oc1c(CN2CCN(c3ccccn3)CC2)cc(Cl)c2cccnc12	0	92	0	0	78	0
CC(SCc1ccccc1)C(=O)Nc1ccc(F)cc1 (configuration not stated)	0	0	0	0	0	0
SMILES	BaF3 tox	aSyn 5UTR inh	IEC-6 cytotox	KLF5 inh	APP transl inh	Ba/F3 V617F tox
COc1cc(/C=N/NC(=O)C(=O)/C=C2\NC3(CCCC3)Cc3ccccc32)ccc1O	0	0	0	0	0	0
Cc1ccccc1N1CC(O)(c2cccs2)[N+]2=C1CCCC2 (configuration not stated)	0	-	0	0	0	0
Cc1ccc2ccc3cccnc3c2n1	-	0	72	0	-	-
COc1ccc(C2(O)CN(c3ccc(C)cc3)C3=[N+]2CCCC3)cc1 (configuration not stated)	34	0	0	0	0	0
COc1ccccc1C(=O)N=Nc1c(O)[nH]c2ccc([N+](=O)[O-])cc12	0	-	0	0	0	60
CC(=O)c1cn(CC(=O)Nc2ccc(C)cc2C)c2ccccc12	39	0	0	0	0	25
c1ccc2[nH]c(-c3ccc4c(c3)OCO4)nc2c1	-	78.5	-	-	-	-
CCCN1CCC(=O)N([C@H](CN=[N+]=[N-])CC(C)C)CC1	-	0	0	0	-	-
CC1CCC(NC(=O)CCN2C(=O)C3C4C=CC(C4)C3C2=O)CC1 (configuration not stated)	-	0	0	0	-	-
Clc1ccccc1N1CCN(Cc2c[nH]c3ccccc23)CC1	-	64.1	-	-	-	-
C#CC[N+]1(CC#Cc2ccc(C#CC[N+]3(CC#C)CCOCC3)cc2)CCOCC1	0	0	0	0	0	0

Screening data from PubChem BioAssay.
